This note sets out measurements from PubChem BioAssay (NCI).

Some test systems named below: NCI-H23 lung; NCI-H226 lung; NCI-H322M lung; HOP-62 NSCLC; NCI-H460 lung; HOP-92 NSCLC; NCI-H522 lung; A549/ATCC NSCLC; 786-0 renal; COLO 205 colon.
What all share (experiment): NCI-60 one-dose screen, 48 h (100 = growth as untreated, 0 = no growth, -100 = all killed)
Details in all cases: 10 µM unless noted

Each structure is given as a SMILES string. This is part of a sample that, as a whole, favours compounds with a hit. Of some 83,000 tested, about 20% had one in any assay.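 Compound tested at a single concentration for 48 hours in 96-well plates; a percent growth value below 10 was scored as active.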 Values without a mark were called inactive. The source made the active and inactive calls.

As to `CS(=O)(=O)c1ccc(-c2nn(-c3ccccc3)cc2/C=C/C(=O)c2ccc(Br)cc2)cc1`, the growth in the assay with NCI-H23 lung is 100%; in the assay with NCI-H226 lung, 101%; with NCI-H322M lung, 95.4%; with HOP-62 NSCLC it was 105%; with NCI-H460 lung, 93.9%; in the assay with HOP-92 NSCLC it was 114%. Moreover, the growth in the assay on NCI-H522 lung was 82.6%; in the assay on A549/ATCC NSCLC, 96.5%; in the assay with 786-0 renal, 91.5%; in the assay on COLO 205 colon, 113%.

For `COc1c([C@@H](CC(C)C)OC(C)=O)ccc2c1C(=O)OCc1cc(C)cc(O)c1O2`, the growth with NCI-H23 lung is 23.7%; with NCI-H226 lung it was 43.5%; in the assay with NCI-H322M lung, 54.3%; in the assay on HOP-62 NSCLC it was 24.5%; in the assay with NCI-H460 lung, 8.61% (active); with HOP-92 NSCLC, 3.04% (active). For the same compound, the growth in the assay on NCI-H522 lung is 20.2%; in the assay on A549/ATCC NSCLC it was 13.6%; in the assay on 786-0 renal it was 80.5%; in the assay with COLO 205 colon, 9.55% (active).

Take `Oc1ccc(-c2nnc(SCc3ccc(O)c4ncccc34)n2-c2ccccc2)cc1`: the growth in the assay on NCI-H23 lung is 19.3%; in the assay on NCI-H226 lung, 15.4%; with NCI-H322M lung it was 19.2%; with HOP-62 NSCLC, 19.3%; in the assay on NCI-H460 lung, 3.78% (active); with HOP-92 NSCLC, 4.59% (active). Besides, the growth in the assay with NCI-H522 lung was -4.72% (active); in the assay with A549/ATCC NSCLC, 6.81% (active); in the assay with 786-0 renal it was 19.1%; in the assay on COLO 205 colon, 28.2%.

As to `Cn1cc(-c2nn3cc(-c4cccnc4)nc3s2)c2cc(F)ccc21`, the growth in the assay on NCI-H23 lung was 93.9%; with NCI-H226 lung, 75%; in the assay with NCI-H322M lung, 87.8%; in the assay on HOP-62 NSCLC, 71.6%; in the assay on NCI-H460 lung it was 94.2%; with HOP-92 NSCLC it was 60.5%. Further, the growth was 70.2% in the assay with NCI-H522 lung, 94.4% with A549/ATCC NSCLC, 110% in the assay on 786-0 renal and 83.2% in the assay with COLO 205 colon.

On to `CC1CCN(S(=O)(=O)c2ncsc2-c2ccccc2)CC1`, for which the growth in the assay on NCI-H23 lung is 92.9%; in the assay on NCI-H226 lung, 99.9%; in the assay on NCI-H322M lung it was 98.6%; in the assay on HOP-62 NSCLC, 85.3%; in the assay with NCI-H460 lung, 91.5%; in the assay with HOP-92 NSCLC, 116%. Further, the growth in the assay on NCI-H522 lung was 98.5%; in the assay with A549/ATCC NSCLC it was 93.1%; in the assay with 786-0 renal it was 30.8%; in the assay with COLO 205 colon it was 112%.

Turning to `NC(N)=NS(=O)(=O)c1ccc(N=NC2C(=O)NN(c3ccccc3)C2=O)cc1` (stereo not given), the growth with NCI-H23 lung was 93.5%; with NCI-H226 lung it was 85.6%; in the assay on NCI-H322M lung it was 101%; in the assay on HOP-62 NSCLC it was 110%; in the assay on NCI-H460 lung, 101%; in the assay with HOP-92 NSCLC, 68.9%. The growth is 104% with NCI-H522 lung, 104% with A549/ATCC NSCLC, 100% with 786-0 renal and 113% in the assay on COLO 205 colon.

For the compound `NC(=O)N1N=C(c2cc3ccccc3oc2=O)CC1c1cn(-c2ccccc2)nc1-c1ccc(Cl)cc1` (stereo not given), the growth is 41.8% in the assay with NCI-H23 lung; 50.4% in the assay on NCI-H226 lung; 52% in the assay with NCI-H322M lung; 43.1% in the assay with HOP-62 NSCLC; 22.2% in the assay on NCI-H460 lung; 42.6% in the assay with HOP-92 NSCLC. For the same compound, the growth was 45.2% in the assay with NCI-H522 lung, 29.6% in the assay on A549/ATCC NSCLC, 39.3% in the assay with 786-0 renal and 28.8% in the assay on COLO 205 colon.

For `COCCC[C@H]1O[C@@](O)([C@H](C)[C@@H]2CC(OC)C(O)/C=C(C)/C=C(C)/C=C(\C)C(OC3O[C@@H](C)[C@H](O)C(O)[C@@H]3O)C(C)/C=C(C)/C=C(OC)/C=C(\C)C(=O)O2)C(OC)C(O)[C@]1(C)O[C@H]1C[C@@H](O)[C@H](O[C@H]2C[C@](C)(O)[C@H](O)C(C)O2)C(C)O1` (stereo not given in full), the growth in the assay on NCI-H23 lung was 41.2%; in the assay with NCI-H226 lung, 38.2%; in the assay on NCI-H322M lung it was 97.4%; in the assay with HOP-62 NSCLC, 68.9%; with NCI-H460 lung, 52.1%; in the assay with HOP-92 NSCLC it was 88.2%. In addition, the growth in the assay on NCI-H522 lung is 34.2%; with A549/ATCC NSCLC, 40%; in the assay with 786-0 renal it was 73.1%; with COLO 205 colon it was 40.4%.

As to `Cc1ccc(NC(=O)c2cc(/C=C/C(=O)NO)cc(C(F)(F)F)c2)cc1Nc1nccc(-c2cccnc2)n1`, the growth in the assay with NCI-H23 lung was 2.29% (active); with NCI-H226 lung it was 17.5%; with NCI-H322M lung it was 12.8%; with HOP-62 NSCLC, -19.1% (active); with NCI-H460 lung, 2.09% (active); with HOP-92 NSCLC, -30.6% (active). The growth in the assay on NCI-H522 lung was -73.1% (active); with A549/ATCC NSCLC it was 61.2%; in the assay on 786-0 renal it was -22% (active); in the assay on COLO 205 colon, -65.2% (active).

On to `O=C1NC(=O)/C(=C/c2ccc(OCc3cc4ccccc4nc3Cl)cc2)S1`, for which the growth was 87.1% in the assay on NCI-H23 lung; 101% in the assay on NCI-H226 lung; 103% with NCI-H322M lung; 105% in the assay on HOP-62 NSCLC; 101% in the assay with NCI-H460 lung; 78.6% in the assay on HOP-92 NSCLC. The growth in the assay with NCI-H522 lung was 79.8%; with A549/ATCC NSCLC, 99.6%; with 786-0 renal, 93.7%; in the assay with COLO 205 colon it was 122%.

In the case of `Nc1nc(-c2cccc([N+](=O)[O-])c2)c(N=Nc2cccc(Cl)c2)s1`, the growth in the assay on NCI-H23 lung was 45.5%; with NCI-H226 lung, 58.5%; in the assay with NCI-H322M lung it was 75.1%; in the assay with HOP-62 NSCLC, 46.3%; in the assay with NCI-H460 lung it was 49.5%; with HOP-92 NSCLC, -13.7% (active). Also, the growth in the assay with NCI-H522 lung is 26%; in the assay on A549/ATCC NSCLC, 48.7%; with 786-0 renal, 47.3%; in the assay on COLO 205 colon, 48.1%.

Turning to `COc1cc(/C=C/C(=O)c2ccc(N3CCN(C)CC3)cc2)ccc1F`, the growth in the assay with NCI-H23 lung is 84.4%; in the assay with NCI-H226 lung, 67.3%; in the assay on NCI-H322M lung, 84.2%; with HOP-62 NSCLC, 86.4%; in the assay on NCI-H460 lung, 102%; with HOP-92 NSCLC, 54.3%. Moreover, the growth was 97.2% with NCI-H522 lung, 76.7% with A549/ATCC NSCLC, 88.4% in the assay with 786-0 renal and 64.9% in the assay with COLO 205 colon.

Consider `COc1ccccc1/C=C/C=N/NC1=NC2C(S1)N(C)C(=O)N2c1ccccc1` (stereo not given), for which the growth with NCI-H23 lung was 30.1%; in the assay with NCI-H226 lung, 45.5%; in the assay on NCI-H322M lung, 38.1%; with HOP-62 NSCLC, 46%; in the assay on NCI-H460 lung, 2.27% (active); with HOP-92 NSCLC, 38.9%. For the same compound, the growth with NCI-H522 lung is 13.1%; with A549/ATCC NSCLC, 22.5%; with 786-0 renal it was 16.8%; with COLO 205 colon it was -4.6% (active).
